The results in this text go back to the supplement of paper PMC3724861.

Shown is part of a subset that was picked to be rich in hits. The true hit rate is not given. Bounds are passed on as bounds.

The test concerns T1, Caupolican (Caup) homeodomain DNA-binding domain.
T1 sequence: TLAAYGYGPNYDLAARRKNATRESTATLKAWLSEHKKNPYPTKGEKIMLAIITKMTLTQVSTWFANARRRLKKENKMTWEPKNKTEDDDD
As to the kind of experiment: PBM E-score (8-mer, recovered from the published 9-mer minima) (E-score (dimensionless, -0.5 to 0.5)); Drosophila protein; higher = stronger relative binding preference, active = 0.31 or more. An outline of the steps: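 Caup's homeodomain DNA-binding domain (residues 214-303) was produced by in vitro transcription and translation and applied at 100 nM to custom-designed protein binding microarrays. Each value is an enrichment score giving relative binding preference for a short DNA word; higher means stronger. Published 9-mer scores were the minimum of their two constituent 8-mer scores, and the 8-mer values were recovered from those minima. A cutoff of 0.31 marks candidate binding sequences.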
Regarding GACGCGTC, the “PBM E-score” value was -0.0916 (inactive).
On to AGCGTCGA, for which the “PBM E-score” value was 0.017 (inactive).
Consider AAACAAAA, for which the “PBM E-score” value is 0.189 (inactive).
Turning to CTGTAAAA, the “PBM E-score” value was 0.121 (inactive).
As for AAATACAG, the “PBM E-score” value is 0.132 (inactive).
Take CATGGGGG: the “PBM E-score” value is -0.157 (inactive).
As for GCATGTGA, the “PBM E-score” value is 0.176 (inactive).
The same measure for GATGAATC: 0.106 (inactive); for TGATAACA: 0.322 (active).
Turning to CGTTGTTA, the “PBM E-score” value was 0.305 (inactive).
Turning to GCGTTACA, the “PBM E-score” value was 0.198 (inactive).
In the case of CGTGATAG, the “PBM E-score” value is -0.0553 (inactive).
As for ACCCCATC, the “PBM E-score” value was -0.158 (inactive).
The result for ACAAGAAT reads 0.307 (inactive); that for CACAAGTA, 0.205 (inactive).
As for ACACGATG, the “PBM E-score” value was 0.347 (active).
On to AGTACGGA, for which the “PBM E-score” value was -0.0156 (inactive).
The result for GCAGAAGA reads -0.113 (inactive); that for ACGAAGTA, 0.0633 (inactive); that for AAGGTCTC, -0.0943 (inactive).
On to AAGCATCG, for which the “PBM E-score” value was -0.00688 (inactive).
AGGTAGGA: the “PBM E-score” value was -0.0302 (inactive).
For the sequence ACATAACC, the “PBM E-score” value is 0.22 (inactive).
The same measure for AGACATAA: 0.217 (inactive); for CTATGTTA: 0.294 (inactive); for GCTACACA: 0.185 (inactive).
As for GTGTACGA, the “PBM E-score” value was 0.226 (inactive).
The same measure for GACACGAA: 0.224 (inactive); for GTATAACA: 0.338 (active); for AACACGTA: 0.316 (active).
On to AGGTTACG, for which the “PBM E-score” value was -0.0221 (inactive).
Consider GGTCCGAC, for which the “PBM E-score” value is -0.0703 (inactive).
The result for ACTATCGG reads -0.056 (inactive); that for GATGTAAA, 0.305 (inactive); that for ACACATAA, 0.291 (inactive).
CTGTTTGA: the “PBM E-score” value was 0.188 (inactive).
The same measure for CCGAAATC: -0.0715 (inactive); for AACAATGA: 0.244 (inactive).
As to CTGTTACA, the “PBM E-score” value was 0.33 (active).
For ATTATACA, the “PBM E-score” value is 0.254 (inactive).
On to CCAATGTC, for which the “PBM E-score” value was 0.0611 (inactive).
As for GTGATGTA, the “PBM E-score” value is ≥ 0.383 (active).
On to AAATTACA, for which the “PBM E-score” value is 0.329 (active).
CTCGGACA: the “PBM E-score” value is 0.086 (inactive).
For the sequence GCATTGGC, the “PBM E-score” value was -0.14 (inactive).
For the sequence AATATGTC, the “PBM E-score” value was 0.297 (inactive).
AAACACAT: the “PBM E-score” value is 0.229 (inactive).
The result for ACTCGGGA reads -0.117 (inactive).
As to AATACACG, the “PBM E-score” value is 0.343 (active).
In the case of AATCTAGT, the “PBM E-score” value is 0.0691 (inactive).
CATGTCTC: the “PBM E-score” value is 0.314 (active).
As to ATCATAAC, the “PBM E-score” value was 0.156 (inactive).
On to AGACGGAC, for which the “PBM E-score” value was -0.0361 (inactive).
AACACACA: the “PBM E-score” value is ≥ 0.313 (active).
On to AACCCGCG, for which the “PBM E-score” value was -0.0635 (inactive).
Turning to CTCCGTGA, the “PBM E-score” value is -0.0581 (inactive).
For the sequence AGCCCTCA, the “PBM E-score” value was -0.12 (inactive).
For the sequence CCATGCTC, the “PBM E-score” value was -0.00716 (inactive).
The same measure for AAACATCG: 0.217 (inactive); for CGGTTACA: 0.183 (inactive); for ACACGTCA: 0.325 (active).
Regarding CATTTCTA, the “PBM E-score” value was 0.102 (inactive).
The same measure for GTAGATAA: 0.14 (inactive); for ACACGTCG: 0.212 (inactive).
Regarding GAAGACTC, the “PBM E-score” value was -0.0665 (inactive).
ATGCATGC: the “PBM E-score” value is 0.107 (inactive).
Consider CTATTTTC, for which the “PBM E-score” value was 0.101 (inactive).
Turning to ACTTGTCA, the “PBM E-score” value is ≥ 0.378 (active).
Consider ATGTTGAC, for which the “PBM E-score” value is 0.322 (active).
For ACGTACAG, the “PBM E-score” value was 0.103 (inactive).
Consider GCATGAAC, for which the “PBM E-score” value is 0.104 (inactive).
Consider CCCTAGAA, for which the “PBM E-score” value was -0.0811 (inactive).
Consider AACAAGGA, for which the “PBM E-score” value was 0.302 (inactive).
As to ATAACAGC, the “PBM E-score” value is 0.148 (inactive).
As for CCGATCGA, the “PBM E-score” value is -0.133 (inactive).
In the case of CAACAAGG, the “PBM E-score” value is 0.338 (active).
With GCGATCGA, the “PBM E-score” value is 0.0192 (inactive).
For the sequence GTCAACAC, the “PBM E-score” value was 0.175 (inactive).
In the case of CGATGTGC, the “PBM E-score” value was -0.0367 (inactive).
On to ACCTTGTG, for which the “PBM E-score” value was 0.0927 (inactive).
With GCATGGAC, the “PBM E-score” value was -0.00539 (inactive).
Consider AGCATATA, for which the “PBM E-score” value is 0.119 (inactive).
With ATCACTAG, the “PBM E-score” value was 0.138 (inactive).
Consider GTTAGTGA, for which the “PBM E-score” value is 0.152 (inactive).
TGACAACA: the “PBM E-score” value was 0.377 (active).
For ACAAACAA, the “PBM E-score” value is 0.317 (active).
With ATGTACCG, the “PBM E-score” value was 0.287 (inactive).
The result for CCGATGCG reads -0.173 (inactive); that for AACATAAC, 0.318 (active); that for GCTGTAAA, 0.128 (inactive).
In the case of CACACGTG, the “PBM E-score” value is 0.148 (inactive).
As to GTGTACTA, the “PBM E-score” value is 0.34 (active).
As for ATCTGTTG, the “PBM E-score” value is 0.128 (inactive).
On to ATCATGAC, for which the “PBM E-score” value is 0.233 (inactive).
Regarding GACATGCA, the “PBM E-score” value was 0.394 (active).
Turning to CTCAGCGA, the “PBM E-score” value was -0.115 (inactive).
GTTAAACA: the “PBM E-score” value is 0.339 (active).
For AGCGTGTA, the “PBM E-score” value was 0.355 (active).
GAATGTCA: the “PBM E-score” value was 0.169 (inactive).
On to AGCGTACC, for which the “PBM E-score” value is -0.17 (inactive).
The same measure for CGTGTTAG: 0.285 (inactive).
Consider CGTGTATC, for which the “PBM E-score” value was 0.258 (inactive).
Regarding AGCCCAGC, the “PBM E-score” value is -0.172 (inactive).
Regarding CGACGATC, the “PBM E-score” value is 0.00125 (inactive).
The result for CTATATTA reads 0.168 (inactive); that for CCTCACAA, -0.0288 (inactive).
The result for GACATAGA reads 0.187 (inactive); that for GGTTGTAC, 0.222 (inactive).
CGTTATTA: the “PBM E-score” value was 0.116 (inactive).
On to TCCTCTCA, for which the “PBM E-score” value was -0.0753 (inactive).
Turning to ACACAATA, the “PBM E-score” value is 0.31 (active).
The same measure for ATATAGCC: 0.0657 (inactive); for ACTCGCAC: -0.119 (inactive).
